# hgDAF12 agonist: activates the H. glycines DAF-12 receptor ligand-binding domain. HEK293 GAL4-hgDAF12 UAS-luciferase reporter, agonist luminescence; normalized to butyrate control. activation, % at 6.8 µM. 370,000 tested, 1.8% active. AID 687014;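 active = activation above a cutoff set at the mean of all screened compounds plus 3 SD, cut at about 10% in these data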;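 note: 0% = DMSO wells and 100% = sodium butyrate wells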
# hcDAF12 agonist: activators of H. contortus DAF-12 nuclear receptor; HEK293 hcDAF-12 lit1-tk-luc reporter, luminescence; 0% DMSO, 100% Δ7-dafachronic acid; 370,000 tested, 1.4% active; activation, % at 6.8 µM;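 active = activation above the mean of all tested compounds plus 3 SD, cut at about 5.5% in these data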;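 note: 100% = response to 3 µM Δ7-dafachronic acid high control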
# DAX1 inh-1: inhibitors of human orphan nuclear receptor DAX1 (NR0B1); P51843; HEK293 Gal4-DAX1 luciferase reporter, luminescence; inhibition, % at 6.75 µM; 340,000 tested, 0.99% active;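 active = inhibition above the mean over all tested compounds plus 3 SD, cut at about 4.2% in these data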;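 note: 0% = DAX1-transfected cells with DMSO and 100% = empty-vector control cells with DMSO; inhibition shows as a rise in luminescence from relieved DAX1 repression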
# ssDAF-12 act: activates DAF-12 receptor from parasite S. stercoralis | HEK293 ssDAF-12/GRIP1 lit1-tk-luc reporter, luminescence; % of 3 µM dafachronic acid response | activation, % at 6.8 µM | 370,000 tested, 1% active;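 active = activation above the mean over all tested compounds plus 3 SD, cut at about 0.9% in these data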;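 note: 0% = DMSO-only wells and 100% = 3 µM delta7-dafachronic acid wells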
# DAX1 inh-2: inhibitors of DAX1 repression of SF-1 activated StAR promoter | HEK293T StAR-luciferase reporter, SF-1/DAX-1 repression relief | inhibition, % at 6.8 µM | 370,000 tested, 1.1% active;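 active = inhibition above the mean over all tested compounds plus 3 SD, cut at about 3.6% in these data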;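 note: 0% = DAX-1 cells with DMSO and 100% = cells lacking DAX-1 with DMSO; higher inhibition means more luminescence from relief of DAX-1 repression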
# DAX1 inh confirm: confirmation of human DAX1 (NR0B1) inhibitors; shares compounds with DAX1 inh-2; HEK293T StAR-promoter luciferase reporter, SF-1/DAX-1 repression; inhibition, % at 6.8 µM; 2,400 tested, 87% active; AID 652134;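 active = inhibition above the average of every tested compound plus 3 SD, cut at about 3.8% in these data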;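 note: 0% = DAX-1 cells with DMSO and 100% = no DAX-1 control cells with DMSO; active compounds raise luminescence by relieving repression of the StAR reporter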
# Target sequence (P51843 whole entry, looked up): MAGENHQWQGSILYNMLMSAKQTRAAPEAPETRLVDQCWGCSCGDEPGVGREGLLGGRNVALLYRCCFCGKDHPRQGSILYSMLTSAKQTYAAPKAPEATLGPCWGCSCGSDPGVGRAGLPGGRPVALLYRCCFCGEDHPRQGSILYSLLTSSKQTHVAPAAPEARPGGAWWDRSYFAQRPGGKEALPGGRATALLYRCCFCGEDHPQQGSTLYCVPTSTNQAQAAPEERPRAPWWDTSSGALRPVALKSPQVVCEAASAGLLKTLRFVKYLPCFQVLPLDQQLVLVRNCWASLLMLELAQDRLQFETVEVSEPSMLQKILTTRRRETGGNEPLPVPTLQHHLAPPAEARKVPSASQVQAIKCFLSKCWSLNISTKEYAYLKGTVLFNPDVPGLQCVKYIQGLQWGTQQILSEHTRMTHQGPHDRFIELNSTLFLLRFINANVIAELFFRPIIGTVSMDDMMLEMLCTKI
# SF1 AF2mut Luc: nonselective inhibitor or artifact in SF-1 mutant DAX1 counter-screen. inhibition, % at 6.8 µM. HEK293 StAR-luciferase, SF-1 AF2 mutant, luminescence. 2,400 tested, 78% active. shares compounds with DAX1 inh-2;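 active = inhibition above the mean of all tested compounds plus 3 SD, cut at about 3% in these data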;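 note: 0% = DAX-1 transfected cells with DMSO and 100% = cells without DAX-1 with DMSO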
# Starred values were filed as active, the others as inactive; . = no result given. Compounds with a hit are over-represented: about 4.1% of the library has one in this group of screens.
SMILES,hgDAF12 agonist,hcDAF12 agonist,DAX1 inh-1,ssDAF-12 act,DAX1 inh-2,DAX1 inh confirm,SF1 AF2mut Luc
CC(=O)/C=C(/C)NC(Cc1c[nH]c2ccccc12)C(=O)O (stereo unspecified),2.6,2.1,0.5,0.2,0.7,.,.
O=C(N/N=C/C(Br)=C\c1ccccc1)c1n[nH]c2c1CCC2,0.9,4.6,-0.8,1.9*,4.7*,20.9*,-3.5
Cc1ccc(S(=O)(=O)N(C)C)cc1NC(=O)COC(=O)/C=C/c1ccc2ccccc2n1,3.2,1.4,0.3,-0.1,5.0*,1.4,0.5
COc1cc(C(=O)c2cc3c(cc2C)OCO3)cc(OC)c1OC,-0.6,-1.2,.,-1.5,6.5*,12.8*,-8.9
COc1ccccc1NC(=O)Nc1ccc2c(c1)CCC2,8.7,3.1,0.6,-0.3,8.1*,6.3*,4.9*
Cc1ccsc1C(=O)OCC(=O)N1CCc2ccccc2C1,10.7*,2.4,2.5,-0.3,6.9*,12.6*,5.9*
COc1c(C=O)c2c(c(OC)c1OC)-c1ccc(OC)c(=O)cc1C(NC(C)=O)CC2 (stereo unspecified),-3.8,1.9,-0.6,-0.4,5.1*,21.0*,-8.3
O=C(NNC(=S)Nc1ccc(Cl)cc1)c1ccccc1,8.1,5.5,0.6,0.1,4.5*,7.1*,4.2*
O=C(NCc1ccccc1)[C@@H]1CCCN1C(=O)[C@H]1CCCN1C(=O)c1ccc(F)c(C(F)(F)F)c1,-1.0,-1.5,.,-0.9,-0.5,.,.
COc1cccc(C(=O)NCCSc2ccc(C)cc2)c1,-0.8,-1.2,-0.5,-0.9,-0.5,.,.
COC(=O)C1=C(C)N(Cc2ccccc2C(F)(F)F)C(=NCc2ccc(OC)cc2)NC1c1cccc(Cl)c1 (stereo unspecified),-1.3,-0.6,.,-0.4,0.7,.,.
Cc1ccc(OCc2nnc(SCC(=O)Nc3ccccc3-c3ccccc3)n2Cc2ccco2)cc1,1.8,-2.8,.,-0.9,-2.3,.,.
COc1cccc(NC(=O)c2sc3nc4n(c(=O)c3c2C)CCC4)c1,5.7,3.0,0.1,-0.6,4.7*,5.0*,5.9*
Cc1ccsc1C(=O)OCC(=O)N(C)C1CCCCC1,12.5*,5.9*,0.6,0.2,10.3*,10.6*,6.3*
COc1ccc(-c2cc(NC=O)c3ncc(-c4cc(OC)c(OC)c(OC)c4)n3c2)cc1,-4.3,-0.5,.,-0.6,4.6*,4.0*,-11.1
COc1ccc(N2C(=O)c3n[nH]c(C(C)C)c3C2c2ccc(C)cc2)cc1 (stereo unspecified),1.1,-1.1,.,-0.6,-0.4,.,.
COc1ccc(OC)c(CN2C(=O)CN(S(C)(=O)=O)CC2(C)c2nnnn2C2CCCC2)c1 (stereo unspecified),-0.7,2.0,.,-1.5,-0.7,.,.
Cc1ccc(NC(=O)N(C2=NCC(C)S2)c2ccccc2)cc1 (stereo unspecified),6.6,0.8,1.6,-1.1,0.5,.,.
O=C(N/N=C/c1cccc2ccccc12)c1cccc(F)c1,7.9,3.0,0.5,-0.3,5.1*,1.6,1.8
Clc1ccccc1CSc1cnnc2ccccc12,5.6,1.9,1.3,-0.9,5.3*,3.2,1.5
O=C(NNC(=S)Nc1ccccc1Cl)c1ccccc1Cl,10.4,4.8,2.1,0.3,10.9*,10.6*,6.7*
Cc1ccc(-n2c(Cc3cccs3)nnc2SCC(=O)Nc2cccc3ccccc23)cc1,1.9,-2.3,.,-1.5,-1.0,.,.
Cc1nc(NC(=O)CSC2=NCCS2)sc1C(=O)N(C)C,3.4,1.7,0.1,-0.8,12.5*,11.0*,4.5*
N/C(=N\OC(=O)c1ccco1)c1ccc(Br)cc1,9.8,3.5,1.8,0.7,4.7*,7.2*,4.4*
O=C(Nc1ccc2ncccc2c1)Nc1ccc2ncccc2c1,7.5,-2.1,-2.1,-1.1,-0.6,.,.
SMILES,hgDAF12 agonist,hcDAF12 agonist,DAX1 inh-1,ssDAF-12 act,DAX1 inh-2,DAX1 inh confirm,SF1 AF2mut Luc
O=C(CSc1nnc(-c2ccc(F)cc2)o1)NC1CCCCC1,-1.1,-1.8,1.3,-1.8,0.6,.,.
Cc1csc(NC(=O)c2nc3nccc(C)n3n2)n1,4.1,1.3,0.3,-0.9,1.1,.,.
O=C(Nc1ccc(F)cc1Cl)c1ccc2c(=O)n3c(nc2c1)CCC3,10.5*,6.5*,2.0,0.1,8.8*,8.6*,5.7*
Cc1sc2nc(SCC(=O)Nc3ccc(Cl)c(C(=O)O)c3)[nH]c(=O)c2c1C,17.1*,5.3,0.8,0.7,6.0*,12.3*,9.5*
Cc1ccccc1NC(=O)Nc1ccc2c(c1)CCC2,4.7,3.6,2.1,-0.6,5.0*,10.6*,5.5*
Cc1occc1C(=O)N/N=C/c1ccc[nH]1,10.8*,2.5,2.2,0.0,5.2*,2.5,0.9
O=C(Nc1ccc(F)c(Cl)c1)c1csc([C@@H]2C[C@H](O)[C@@H](CO)O2)n1,1.6,3.0,.,-1.0,4.7*,3.0,2.2
C[C@H]1CCCCO[C@@H](CN(C)S(=O)(=O)c2ccc(Cl)cc2)[C@@H](C)CN([C@@H](C)CO)C(=O)c2cc(NS(=O)(=O)c3ccccc3)ccc2O1,-1.8,-1.0,2.0,-0.6,-0.6,.,.
O=C(CSc1ccccn1)Nc1ccc(NC(=O)CSc2ccccn2)cc1,-0.5,1.6,0.0,-1.3,-0.6,.,.
COc1ccccc1C(=O)N1CCC(Oc2cccnc2)CC1,2.1,-2.6,.,-1.0,0.3,.,.
CC(/C=N/NC(=O)c1ccccc1F)=C\c1ccccc1,12.2*,4.5,1.0,-0.5,9.2*,9.9*,4.2*
C/C(=N/NC(=O)c1ccco1)c1ccc(NC(=O)c2ccc(Br)o2)cc1,8.5,3.6,0.4,-0.6,5.9*,3.0,2.3
C=CCc1ccc(OCCCOc2ccc(C)c(C)c2)c(OC)c1,1.0,-0.9,-0.5,-0.2,0.1,.,.
CCN(CC)CCCn1c2c(c(SCC(=O)Nc3cccc(C)c3C)nc1=O)CCC2,2.0,1.7,1.5,-0.9,7.2*,7.7*,6.3*
CC(C)(C)OC(=O)N1CCC2CCN(S(C)(=O)=O)CC21 (stereo unspecified),1.8,-0.2,.,-0.7,-0.8,.,.
CS(=O)(=O)c1ccc(-c2cccc(NC(=O)c3ccc(Br)o3)c2)nn1,-1.6,-1.2,-1.4,0.0,-1.5,.,.
CCCCN1C(=O)N2Cc3ccccc3C2CS1(=O)=O (stereo unspecified),6.0,1.1,.,0.3,1.1,.,.
O=C(NC1CCCCCC1)c1ccc(CS(=O)(=O)Cc2ccccc2F)o1,5.0,-0.3,0.1,-1.2,0.0,.,.
CC1CCC(NC(=O)c2cc3ccccc3cc2O)CC1 (stereo unspecified),10.2,1.5,1.5,-0.2,8.0*,10.5*,6.7*
